# Test results reported in PubChem BioAssay AID493244 (The Scripps Research Institute Molecular Screening Center, 2011).
# Out of some 340,000 compounds screened, about 390 (0.11%) were called active. The sample holds actives, similar compounds and a random draw of the others, so the mix is not that of the screen.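 How the source made its calls: active means inhibition above the mean inhibition of all tested compounds plus 3 SD (cut at about 17% in these data); inactive means the rest.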
# Biological target: Troponin I, cardiac muscle (Homo sapiens) + Troponin T, cardiac muscle (Homo sapiens) + Troponin C, slow skeletal and cardiac muscles (Homo sapiens) (UniProt P19429+P45379+P63316)
# Test: calcium desensitizers of cardiac thin filaments – biochemical, IANBD-TnC fluorescence, EC70 calcium, primary screen (AID 493244);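 further: assay run at fixed EC70 calcium of 1.6 mM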
# Settings: IANBD-labeled cardiac RTF, Ca2+ fluorescence; at 7.15 µM; stronger effect = higher value
row,Structure (SMILES),inhibition
1,CCCCOc1ccc(N(CC(=O)NCC2CCCO2)C(=O)CCC(=O)Nc2cc(C)ccn2)cc1 (stereo not drawn),-5.97% (inactive)
2,Cc1cc(C)n(Cc2cnc(N3CCOCC3)s2)n1,9.55% (inactive)
3,CSCCC1NC(=O)N(CC(=O)Nc2cccc(S(=O)(=O)N3CCCCCC3)c2)C1=O (stereo not drawn),-6.38% (inactive)
4,CCNC(=S)NCC,-5.85% (inactive)
5,COC(=O)c1cccc(N(CC(=O)NCC2CCCO2)C(=O)CCC(=O)Nc2cc(C)on2)c1 (stereo not drawn),17.2% (active)
6,COc1ccc(NS(=O)(=O)c2cc(NC(=O)COc3ccccc3F)ccc2OC)cc1,-0.92% (inactive)
7,COc1cc(C(=O)Nn2c(O)c(C3=c4ccccc4=NC3=O)sc2=S)ccc1O,-0.38% (inactive)
8,O=C(N[C@@H]1C/C=C\C[C@@H](CC(=O)N(CCO)Cc2ccccc2)C(=O)N[C@H](Cc2ccccc2)COC1=O)OCC1c2ccccc2-c2ccccc21,-7.62% (inactive)
9,COc1ccc(CCNC(=O)COC(=O)c2ncc(Cl)c(Cl)c2Cl)cc1OC,4.89% (inactive)
10,Cc1ccc(S(=O)(=O)N2CC(O)C[C@H]2C(=O)OCC(=O)Nc2ccc(N3CCOCC3)cc2)cc1C (stereo partly drawn),-9.94% (inactive)
11,CC(C)CC(=O)c1c[nH]c(C(=O)NCc2ccccc2)c1,-10.5% (inactive)
12,COc1ccc(C(CNC(=O)c2cc(S(=O)(=O)Nc3cccc(C)c3)ccc2C)N2CCCC2)cc1 (stereo not drawn),-1.95% (inactive)
13,O=S(=O)(Oc1ccccc1C(=S)N1CCOCC1)c1ccc(Cl)cc1,1.09% (inactive)
14,COc1ccc(S(=O)(=O)NC(C)c2ccccc2)cc1C(=O)N1CCCCC1 (stereo not drawn),-3.2% (inactive)
15,CCc1nnc(NC(=O)c2cc(S(=O)(=O)N3CCN(CC)CC3)ccc2Cl)s1,-8.17% (inactive)
16,COc1ccc(C)cc1S(=O)(=O)N(CC(=O)Nc1cccc([N+](=O)[O-])c1)c1ccc(C)cc1,0.11% (inactive)
17,Cc1cc(NC(=O)CCC(=O)N(CC(=O)NCC2CCCO2)c2ccccc2C)no1 (stereo not drawn),-4.7% (inactive)
18,Cc1ccc(NC(=O)C2CCC(C(C)(C)C)CC2)cc1S(=O)(=O)N1CCOCC1 (stereo not drawn),-8.96% (inactive)
19,Cc1ccc(S(=O)(=O)N(CC(=O)N2CCc3ccccc3C2)c2cccc(Cl)c2)cc1,-9% (inactive)
20,CCOC(=O)C(C)Oc1cccc2c(=O)n(CC(=O)NCCc3ccc(OC)c(OC)c3)ccc12 (stereo not drawn),-4.75% (inactive)
21,COc1cc(OC)cc(C(=O)NCC(=O)OCC(=O)NC(C)CCc2ccccc2)c1 (stereo not drawn),-1.01% (inactive)
22,O=C(c1cccc(F)c1)N1CCN(c2ccc([N+](=O)[O-])c3cccnc23)CC1,12.4% (inactive)

row,Structure (SMILES),inhibition
1,COc1cc(C(=O)N(C)Cc2cccc(OC)c2OC)ccc1OCC(=O)Nc1cccc(C(F)(F)F)c1,6.06% (inactive)
2,Cc1ccc(NC(=O)C(C)OC(=O)C2CC3CCCC(C2)C3=O)cc1S(=O)(=O)N1CCOCC1 (stereo not drawn),-1.77% (inactive)
3,CC1CCCCC1NC(=O)COC(=O)Cc1ccc(Br)cc1 (stereo not drawn),-1.84% (inactive)
4,O=C(O)CCCCOn1ccnc1,-6.34% (inactive)
5,CCc1ccc(N2CC(C(=O)Nc3ccc(S(=O)(=O)Nc4nccs4)cc3)CC2=O)cc1 (stereo not drawn),10.1% (inactive)
6,COC(=O)c1ccc(COC(=O)CNC(=O)c2cccc(OC)c2)o1,-10.2% (inactive)
7,O=C(Nc1ccc2c(c1)CCC2)c1cccc(S(=O)(=O)Nc2ccccc2Cl)c1,3.16% (inactive)
8,CCCCn1c(N)c(N(CC(C)C)C(=O)CSc2ccc([N+](=O)[O-])cc2)c(=O)[nH]c1=O,-11.5% (inactive)
9,CCS(=O)(=O)c1ccc(-c2cccc(NC(=O)c3ccc(Br)o3)c2)nn1,9.7% (inactive)
10,CCOC(=O)N1CCN(Cc2nc3cc(NC(=O)CC)ccc3n2CC)CC1,-8.27% (inactive)
11,Cn1c(N)cc(=O)n(C)c1=S,1.39% (inactive)
12,Cc1nc2ccc(S(=O)(=O)NCC(=O)O)cc2s1,-1.72% (inactive)
13,CCCCCCCCNS(=O)(=O)CCNC1CCCCC1,-2.61% (inactive)
14,CC1(C)CC(=O)C=C(NCc2ccncc2)C1,-4.04% (inactive)
15,Cc1ccc(S(=O)(=O)N(CC(=O)Nc2cccc([N+](=O)[O-])c2)Cc2ccc(Cl)cc2)cc1,18.4% (active)
16,CN(CC1CCCO1)S(=O)(=O)c1ccc(C(=O)Nc2ccc(F)cc2)cc1 (stereo not drawn),1.44% (inactive)
17,CCc1noc(C)c1C(=O)Oc1ccc(N(C)S(=O)(=O)c2ccc(C)c(C)c2)cc1,0.79% (inactive)
18,CCOC(=O)C1Cn2c(nc3c(c2=O)C(C)(CC)Cc2ccccc2-3)S1 (stereo not drawn),-5.87% (inactive)
19,Cc1nnc(NC(=O)CCC(=O)N2CCC(C)CC2)s1,-6.77% (inactive)
20,O=C1c2ccccc2C(Nc2ccc3c(c2)OCCO3)N1Cc1ccco1 (stereo not drawn),0.13% (inactive)
21,O=S(=O)(Nc1ccc2nc(N3CCOCC3)sc2c1)c1ccccc1,-15.4% (inactive)
22,CCN1C(=O)/C(=C2\SC(N3CCCCC3)=NC2=O)c2ccccc21,-0.1% (inactive)

row,Structure (SMILES),inhibition
1,O=C(CN1CCOCC1)Nc1cccc([N+](=O)[O-])c1,-4.8% (inactive)
2,C/C(=N/NC(=O)c1ccncc1)c1ccc2c(c1)OCO2,-5.5% (inactive)
3,CCN(CC)CCNC(=O)c1ccc(NC(=O)c2c(F)cccc2Cl)cc1,-3.23% (inactive)
4,CSc1ncnc2c1ncn2CC(=O)C1CCC2C3CCC4=CC(=O)CCC4(C)C3CCC12C (stereo not drawn),-3.91% (inactive)
5,CCCCn1c(=O)c(C(C)=O)c(O)c2ccccc21,18.1% (active)
6,O=C(Nc1cccnc1)c1cc2cc(Br)ccc2oc1=O,3.93% (inactive)
7,CC(Sc1nnc(COc2ccccc2)n1-c1ccccc1)C(=O)O (stereo not drawn),2% (inactive)
8,CCCCCn1c(=O)c(C(=O)OCC)c(Cl)c2ccccc21,2.78% (inactive)
9,O=C(c1ccco1)N1CCN(C(=S)Nc2cc(F)cc(F)c2)CC1,-7.48% (inactive)
10,O=C(COC(=O)c1ccc(NS(=O)(=O)c2cccs2)cc1O)Nc1ccc(F)cc1,-3.11% (inactive)
11,Cc1c(S(=O)(=O)N2CC(C)CC(C)C2)c(=O)n(C)c(=O)n1C (stereo not drawn),-1.29% (inactive)
12,C[C@]12CCC(=O)C=C1C=CC1C2CC[C@@]2(C)C1CC[C@@]21CCC(=O)O1 (stereo partly drawn),2.44% (inactive)
13,COc1cc(OC)cc(C(=O)NCC(=O)OCc2csc(-c3ccccc3)n2)c1,17.6% (active)
14,CCn1c(SCc2cc(=O)n3ccsc3n2)nc2ccccc21,-0.11% (inactive)
15,CC(=O)Nc1nc(N(C)C)nc(N(C)C)n1,2.09% (inactive)
16,Cc1c(Cl)c([N+](=O)[O-])nn1CC(=O)NCC1CCCO1 (stereo not drawn),-4.95% (inactive)
17,Cc1cc(OCc2ccc(C(=O)Nc3ccc(C(=O)O)cc3)o2)ccc1Cl,2% (inactive)
18,COC(=O)CCc1sc(Nc2ccc(Br)cc2)nc1-c1ccc(OC)cc1,20.8% (active)
19,CCCn1c(=O)c(-c2ccccc2)c(O)c2ccccc21,-0.9% (inactive)
20,CC1(C)C/C(=N/Nc2ccc([N+](=O)[O-])cc2[N+](=O)[O-])C(C)(C)O1,-8.69% (inactive)
21,C=CCC(CC=C)(C(N)=O)c1ccccc1,-6.01% (inactive)
22,Cc1cccc(-c2c(NC(=O)c3ccco3)oc3ccc(Cl)cc3c2=O)c1,-4.74% (inactive)

row,Structure (SMILES),inhibition
1,Cc1cc(C)cc(N(CC(=O)NC2CCCC2)C(=O)CCC(=O)Nc2cc(C)on2)c1,-4.35% (inactive)
2,Cc1cc(NC(=O)CCC(=O)N(CC(=O)NCC2CCCO2)c2ccccc2)no1 (stereo not drawn),18.5% (active)
3,COc1ccc(/C=C(/NC(=O)c2ccccc2)C(=O)Nc2cccc(C(=O)O)c2)cc1,-3.42% (inactive)
4,O=C1C=C(c2ccc(Cl)cc2)C(=O)N1Nc1ccccc1,-3.83% (inactive)
5,CC(C)c1cc(C(=O)N/N=C/c2ccoc2)c(O)c(C(C)C)c1,-3.15% (inactive)
6,COc1ccc(CCC(=O)Nc2ccc(Cl)c(S(=O)(=O)N3CCOCC3)c2)cc1OC,-10.9% (inactive)
7,CCc1[nH]nc(C(=O)N2CCCC(CO)(Cc3ccc(F)cc3F)C2)c1C (stereo not drawn),-5.33% (inactive)
8,COC(=O)C1(C)NC(c2ccccc2OC)C2C(=O)N(c3ccccc3)C(=O)C21 (stereo not drawn),-1.37% (inactive)
9,O=C(NCCC1CCCCN1S(=O)(=O)c1ccc(F)cc1)C(=O)NC1CC1 (stereo not drawn),-3.06% (inactive)
10,COc1ccc(S(=O)(=O)NCC2CCCN(C(=O)c3occc3C)C2)cc1 (stereo not drawn),-1.36% (inactive)
11,CCCN(CCC)CCCNC(=O)CNC(=O)c1nn(-c2ccc(OC)cc2)c(=O)c2ccccc12,1.59% (inactive)
12,COc1ccc2c(c1)cc1n2CCN=C1NN,-7.01% (inactive)
13,CN(C)c1ccc(NC(=O)CN2C3CCCC2CC(NC(=O)c2ccccc2)C3)cc1 (stereo not drawn),1.88% (inactive)
14,CCCCOc1ccc(C(=O)NCC(=O)OCC(=O)N2CCN(S(=O)(=O)c3ccc(C)cc3C)CC2)cc1,-7.59% (inactive)
15,CNC(=O)COc1ccc(S(=O)(=O)Nc2ccccc2)cc1,-0.29% (inactive)
16,O=C(C[C@H]1C(=O)N(c2ccc(F)c(F)c2)C[C@@H]1Cc1ccccc1)Nc1ccccc1,-7.8% (inactive)
17,C=CCNC(=O)COC(=O)c1ccccc1C(=O)N(C)C1CCCCC1,18.3% (active)
18,O=C(/C(=N\O)n1cncn1)c1ccc(Br)cc1Br,-6.03% (inactive)
19,Cc1ccc2nc(Nc3ncc4c(n3)CC(C)(C)CC4=O)nc(C)c2c1,-5.46% (inactive)
20,CCN(CC(=O)Nc1c(F)cccc1F)C(=O)c1ccc(-c2ccc(C(C)=O)cc2)o1,1.58% (inactive)
21,OCCC1CN(Cc2ccc(Oc3ncccn3)cc2)CCN1CCc1ccccc1 (stereo not drawn),-5.37% (inactive)
22,Cc1cc(C(=O)Nc2ccc(C)c(S(=O)(=O)N3CCOCC3)c2)c2ccccc2n1,5.27% (inactive)
